# This is a sample that favours compounds with a hit; in the whole collection about 10% have one here.
# GPT2 inhibitor: GPT2 alanine aminotransferase inhibition; Q8TD30; Recombinant GPT2, coupled pyruvate oxidase/HRP Amplex Red fluorescence; Potency, µM (top dose mostly 57.7 µM), for inactives: at the top dose activity change, negative = inhibition, usual class: inhibitors; 100,000 compounds, 0.25% hits; AID 1671188; also: nearly all actives have a fitted effect of over 60% in size
# Target sequence (Q8TD30 whole entry, looked up): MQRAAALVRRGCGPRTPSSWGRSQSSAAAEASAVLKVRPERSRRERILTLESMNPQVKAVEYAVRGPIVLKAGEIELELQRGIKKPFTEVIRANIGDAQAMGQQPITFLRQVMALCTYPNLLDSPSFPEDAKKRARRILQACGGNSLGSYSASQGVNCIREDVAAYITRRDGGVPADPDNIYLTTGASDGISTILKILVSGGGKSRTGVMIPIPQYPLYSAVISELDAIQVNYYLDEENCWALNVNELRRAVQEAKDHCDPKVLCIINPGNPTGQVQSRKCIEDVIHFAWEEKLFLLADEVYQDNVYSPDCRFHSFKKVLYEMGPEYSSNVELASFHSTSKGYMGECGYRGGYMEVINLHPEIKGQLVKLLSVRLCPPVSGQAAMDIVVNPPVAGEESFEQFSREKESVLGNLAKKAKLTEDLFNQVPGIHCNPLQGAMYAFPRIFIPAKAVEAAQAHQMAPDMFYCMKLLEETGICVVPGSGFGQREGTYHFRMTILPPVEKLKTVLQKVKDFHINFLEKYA
#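 GPT2 10ng/uL, a-KG 250uM, L-Ala 2mM, HEPES pH7.5 + 0.0001% Tween; 30 min RT. Then Amplex mix (PO/HRP/ThPP), 30 min RT dark, fluorescence. AOA 50uM used as positive control.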
# 3T3 cytotox: NIH 3T3 cell cytotoxicity; Potency, µM (titrated, usually from 96.7 µM), inactives show at the top dose activity change, negative = cytotoxicity, hits mostly inhibitors; NIH 3T3 viability, CellTiter-Glo ATP luminescence, 48-72 h; 94,000 compounds, 4.3% hits; also: nearly all actives have a fitted effect of over 55% in size
#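 Luminescent ATP readout (CellTiter-Glo, 10 min RT) after 48 or 72 hr compound exposure of NIH 3T3 cells seeded at 400 cells/well in 1536-well format; quantitative HTS.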
# FLuc inh: Photinus pyralis luciferase inhibition; P08659; purified P. pyralis luciferase, luminescence, biochemical; Potency, µM (top dose mostly 115 µM), actives largely listed as inhibitors; 76,000 compounds, 2.5% hits; AID 1347043; also: nearly all actives have a fitted effect of over 65% in size
#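 Inhibitors were tested against purified firefly luciferase in a biochemical, low-substrate format (both substrates at 10uM) and luminescence measured with a CCD imager.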
# hNpr1 antagonist: antagonists of human natriuretic peptide receptor Npr1; P16066; 76,000 compounds, 1.6% hits; Potency, µM (doses to about 46.3 µM), inactives show at the highest dose activity change, negative = inhibition, usual class: inhibitors; HEK293 hNpr1 GloSensor cGMP, ANP-stimulated luminescence; calls by dose curve; also: nearly all actives have a fitted effect of over 60% in size
#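 Compound pre-incubated 30 min at room temperature on GloSensor-loaded HEK293 cells stably carrying hNpr1 and the pGS-40F cGMP biosensor. Stimulation uses hNppA at 0.1 nM final; luminescence is taken at baseline and 20 min post-agonist.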
# HEK cytotox: cytotoxic compounds in HEK 293 cells | HEK 293 viability, ATP luminescence (CellTiter-Glo), 48-72 h | Potency, µM (series often up to 115 µM), inactives show top-dose activity change, negative = cytotoxicity, usual class: inhibitors | 94,000 compounds, 6.6% hits; also: nearly all actives have a fitted effect of over 60% in size
#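 250 HEK 293 cells/well; compound by pintool; incubated 48 or 72 hr at 37 degree Celsius; CellTiter-Glo added, 10 min RT, luminescence imaged.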
# * = called active by the depositor; i = inactive; ? = inconclusive; . = not tested or not shown; [ ] = remark or other dose. Unless noted, calls follow the shape of the dose curve; as a rule, active = well fitted curve in the direction sought with a large enough effect; inconclusive = small, poorly fitted or top-dose-only effect, or another doubt; inactive = no such curve, though single readings can be large; an effect the other way counts as inactive or inconclusive. % is scaled to controls: 0 for no effect and ±100 for the full control effect; potency is read from the fitted curve at half-maximal effect.
SMILES,GPT2 inhibitor,3T3 cytotox,FLuc inh,hNpr1 antagonist,HEK cytotox
CN(C)c1cc(=O)c2ccnc(Nc3cccnc3)c2o1,-8.0%[88.5 µM],79.4µM*,i,2.5%[70.6 µM],i
CN1CCN(C(=O)C2CCN(c3ccnc4ccnn34)CC2)CC1,-9.8%[88.5 µM],?,.,.,-19.8%[172 µM]
Cn1cc(-c2nc(N3CCOCC3)cc3c2CN(CC2CC2)C3=O)cn1,1.6%[88.5 µM],10µM*,i,6.3%[70.6 µM],-17.2%[172 µM]
O=C(c1ccn[nH]1)N1CC=C(c2cnc3cnc(-c4ccccc4)cn23)CC1,-8.5%[88.5 µM],22.4µM*,i,-1.0%[70.6 µM],-20.6%[172 µM]
COc1cccc(-c2cc(C3CCN(C(=O)Nc4ccc5c(c4)OCCO5)CC3)[nH]n2)c1,i,39.8µM*,25.1µM*,?,?
Cc1nn2c(c1-c1ccccc1C(C)C)N(Cc1ccc3c(c1)CCO3)CCC2,-18.9%[88.5 µM],28.2µM*,i,-21.1%[70.6 µM],35.5µM*
CC1(C)[C@H]2CC[C@@H](CNC(=O)c3ccc(Cl)cc3)[C@@H]1C2,i,39.8µM*,i,-8.4%[70.6 µM],?
CCN1C(=O)C2(CCN(S(=O)(=O)Cc3ccc(Cl)cc3)CC2)c2ccccc21,i,25.1µM*,i,-11.9%,35.5µM*
CSc1ccc(-c2ccc3c(c2)C(=O)N2CCN(C(=O)CC(C)(C)C)C[C@@H]2C(=O)N3)cc1,0.3%,?,i,-20.4%,35.5µM*
OC[C@@H]1CNC[C@H]1C1CCN(Cc2ccc(Br)cc2F)CC1,-13.3%,?,i,-7.6%,?
Cc1ccccc1CN1Cc2nc(-c3ccccc3)ccc2OCC1=O,-22.6%[88.5 µM],?,i,-5.9%[70.6 µM],89.1µM*
O=C(C1CCCN1C(=O)Nc1ccccc1)N1CCC(N2Cc3ccccc3C2=O)CC1 (configuration not stated),i,-17.3%,.,.,-6.2%
CN(C)c1cccc(C(=O)NC2CCN(c3cc(-c4cccs4)[nH]n3)C2)c1 (configuration not stated),?,?,31.6µM*,-21.4%,?
COc1ccc(CNC(=O)C2CCCN(c3nccc(Nc4ccc(OC)cc4)n3)C2)cc1 (configuration not stated),i,?,.,.,28.2µM*
COc1ccc(CCC(=O)N2CCC(Cc3nc(C4CCOCC4)no3)CC2)cc1,i,-24.9%,i,5.9%,?
O=C(NCc1cccnc1)C1CCN(c2ccnc3ccnn23)CC1,-3.0%[88.5 µM],?,.,.,?
CN(C)C[C@@H]1CN(Cc2ccncc2)C[C@H]1NC(=O)c1ccc(Cl)cc1,-18.4%,?,i,-9.9%,39.8µM*
CNC(=O)c1cc(C)nc2onc(C3CCCN3C(=O)OC)c12 (configuration not stated),.,i,.,.,-2.9%[172 µM]
CC1(C)[C@H]2CC[C@@H](CN[S+](=O)([O-])c3ccccc3)[C@@H]1C2,i,?,i,-26.4%[70.6 µM],79.4µM*
O=C(Nc1cccc(C(F)(F)F)c1)c1nc2c(o1)CCN(Cc1nccs1)CC2,0.9%[88.5 µM],?,15.8µM*,35.5µM*,?
CCc1ccc(C(=O)N2CCC(c3cc(-c4cccc(OC)c4)n[nH]3)CC2)cc1,i,?,i,?,44.7µM*
Cc1ccc(CC(=O)N2CCC(Cc3nc(-c4ccccc4)no3)CC2)cc1,i,?,i,?,?
Cc1noc(-c2ccc3c(c2)OCO3)c1C(=O)NCCc1cccc(Cl)c1,i,?,i,-15.2%,?
CC(C)c1ccc(CC(=O)N2CCCc3ncc(C(=O)NCCc4ccccc4)cc32)cc1,-2.2%,?,?,?,?
C[S+](=O)([O-])c1ccc(-c2cc3c(ccn3Cc3ccncc3)c(N3CCOCC3)n2)cc1,4.8%,6.31µM*,i,0.9%,-15.6%
SMILES,GPT2 inhibitor,3T3 cytotox,FLuc inh,hNpr1 antagonist,HEK cytotox
COc1ccc(-c2ccc3ncc(Nc4cccc(F)c4)n3n2)cn1,?,?,?,-16.5%[70.6 µM],63.1µM*
Cc1nc(-c2ccc(F)cc2)n(CC(=O)Nc2cccc(C(F)(F)F)c2)c(=O)c1CCO,-7.5%,22.4µM*,i,?,20µM*
Cc1ccc(CN2CCN(C(=O)CCC3CCN(C(=O)c4ccccc4)CC3)CC2)cc1,i,-23.6%,i,?,?
O=C1COc2ccc(Nc3cccc(F)c3)nc2CN1CCOc1ccccc1,-1.7%[88.5 µM],89.1µM*,i,?,89.1µM*
CCOC(=O)N1CCC(Nc2ccc(Cl)cc2N)CC1,8.91µM*,.,.,.,.
O=C1Nc2ccccc2CC12CCN(Cc1ccc(C(F)(F)F)cc1)CC2,-13.4%,-13.7%,i,-8.9%,?
CC(=O)Nc1cccc(-c2cc3c(ccn3Cc3ccncc3)c(N3CCOCC3)n2)c1,4.5%[88.5 µM],?,i,1.8%[70.6 µM],-18.1%[172 µM]
CN1CCOC(c2ccccc2)c2ccccc2C1 (configuration not stated),-3.2%,.,.,.,.
O=C(c1ccncc1)N1CCC2(CC1)CC(N(C(=O)c1ccccc1)C1CC1)CCO2 (configuration not stated),i,-27.3%,i,-1.9%,-29.4%
COc1cccc(CNC(=O)c2nc3sccn3c2-c2ccccc2)c1,i,?,.,.,?
CCCCNC(=O)CC(c1cccc2c1OCO2)c1c[nH]c2c(CC)cccc12 (configuration not stated),i,?,i,-12.6%,44.7µM*
CCCN(CC1CCOC1)C(=O)c1ccc(F)c(Cl)c1 (configuration not stated),?,2.9%,i,2.8%,-3.8%
NC(=O)c1cccc(-c2ccc3c(n2)CN(Cc2nc4ccccc4s2)C(=O)CO3)c1,2.2%[88.5 µM],?,i,-21.5%[70.6 µM],79.4µM*
Cn1c(CN2CC[C@H](c3nc4ccccc4[nH]3)C2)nc2ccccc21,?,?,i,-14.6%[70.6 µM],44.7µM*
O=C(c1cccnc1)N1CCCCCC1c1nnc(-c2ccccc2)o1 (configuration not stated),i,-16.9%,.,.,-16.3%
Cn1ccnc1C(=O)N1CCC(Cc2ccc(CCC(=O)N3CCCC3)cc2)CC1,-5.0%,?,.,.,39.8µM*
COc1cccc(CN2Cc3nc(-c4cnn(C)c4)ccc3OCC2=O)c1,1.5%[88.5 µM],?,i,1.3%[70.6 µM],-15.8%[172 µM]
O=C(NCc1ccccc1)c1ccccc1OC1CN(Cc2cccc(C(F)(F)F)c2)C1,-6.1%,12.6µM*,.,.,25.1µM*

# Compound activity from PubChem BioAssay.
